A short description of assay [1]: ATG_EGR_CIS: Attagene CIS-FACTORIAL HepG2 Assay for human Early Growth Response 1 (EGR1) (AID 2282938). Conditions: HepG2 Attagene CIS-FACTORIAL EGR reporter mRNA; actives raise or lower the signal. The procedure, abridged:
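Cell-based multiplex transcription assay: HepG2 carrying transfected cis-element reporter units, 24 h chemical treatment. Fluorescence from capillary electrophoresis of RT-PCR products gives mRNA levels; fitting is bidirectional relative to DMSO.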

Assay [2] in a line: ATG_M_19_CIS: Attagene CIS-FACTORIAL HepG2 Assay for M19 Transcription Factor (Internal Marker) (AID 2282939). Conditions: HepG2 Attagene CIS-FACTORIAL M19 internal marker reporter; actives raise or lower the signal. The procedure, abridged:
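Chemical-treated HepG2 (24 h) with MRTU constructs; reporter transcripts detected by fluorescent RT-PCR fragment analysis on capillary electrophoresis. Internal background marker, DMSO as baseline.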

The nature of assay [3]: ATG_ERE_CIS: Attagene CIS-FACTORIAL HepG2 Assay for Estrogen Response Element (ERE) (AID 2282940). To be noted: HepG2 ERE cis-reporter, Attagene RNA transcript; actives raise or lower the signal. The procedure, abridged: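 Human liver cells (HepG2) bearing transiently transfected, promoter-regulated reporter units were exposed 24 h. Reporter mRNA induction was detected by capillary electrophoresis of labelled RT-PCR products and fitted bidirectionally to DMSO.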

Assay [4] in a line: ATG_Ets_CIS: Attagene CIS-FACTORIAL HepG2 Assay for human Erythroblast Transformation Specific (ETS) (AID 2282941). To be noted: HepG2 ETS cis-reporter transcription, actives raise or lower the signal. The gist of the method:
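RT-PCR/capillary electrophoresis fluorescence read-out of reporter mRNA; HepG2 transient multi-reporter transfection; 24 h compound exposure; gain or loss of signal fitted bidirectionally relative to DMSO.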

The target in assay [5] is Hepatocyte nuclear factor 3-beta (Homo sapiens) (UniProt Q9Y261). In words: ATG_FoxA2_CIS: Attagene CIS-FACTORIAL HepG2 Assay for human Forkhead box A2 (FOXA2) (AID 2282942). To be noted: HepG2 cis-reporter transcription factor activity, 24 h; actives raise or lower the signal. The gist of the method:
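In transiently transfected human HepG2 cells, promoter-driven reporter mRNA levels after 24 h chemical exposure are determined via RT-PCR with capillary electrophoresis. DMSO serves as baseline for bidirectional fitting.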

Assay [6] in a line: ATG_GLI_CIS: Attagene CIS-FACTORIAL HepG2 Assay for human Zinc Finger Protein GLI1 (AID 2282945). Conditions: HepG2, Attagene cis-factorial reporter mRNA, GLI element; actives raise or lower the signal. The procedure, abridged:
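Transiently transfected HepG2 cells report endogenous transcription factor activity via cis-element-driven reporter units. After 24 h compound exposure, reporter mRNA was measured by RT-PCR with capillary electrophoresis; bidirectional fitting against DMSO baseline.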

For assay [7], the target named is Bile acid receptor (Homo sapiens) (UniProt Q96RI1). In words: ATG_IR1_CIS: Attagene CIS-FACTORIAL HepG2 Assay for human Nuclear Receptor Subfamily 1 Group H Member 4 (NR1H4), IR1 submotif (AID 2282946). Conditions: IR1 reporter transcription, actives raise or lower the signal. The procedure, abridged:
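Fluorescence of capillary-separated, HpaI-digested RT-PCR reporter products gave IR1-element mRNA induction in HepG2 cells 24 h after dosing. Endogenous transcription factors drove the cis-regulated reporters; activity was fitted bidirectionally against DMSO.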

Assay [8] is described as follows: ATG_GRE_CIS: Attagene CIS-FACTORIAL HepG2 Assay for human Glucocorticoid Response Elements (GRE) (AID 2282947). To be noted: HepG2 GRE cis-reporter, Attagene multiplex mRNA; actives raise or lower the signal. The gist of the method: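 Read-out: fluorescent reporter-transcript fragments separated by capillary electrophoresis after RT-PCR. Transiently transfected HepG2 cells carrying cis-element-driven reporter units were dosed for 24 h; gain or loss of signal fitted against DMSO control.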

Assay [9] in a line: ATG_ISRE_CIS: Attagene CIS-FACTORIAL HepG2 Assay for human Interferon Regulatory Factor 1 (IRF1) binding to an Interferon-Stimulated Response Element (ISRE) (AID 2282948). Conditions: HepG2 ISRE cis-reporter (Attagene), mRNA transcription readout; actives raise or lower the signal. The gist of the method: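 Read-out: fluorescent RT-PCR products resolved by capillary electrophoresis, reporting endogenous transcription factor activity via ISRE-driven reporter mRNA in transfected HepG2 cells dosed for 24 h; gain or loss fitted relative to DMSO.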

The nature of assay [10]: ATG_M_06_CIS: Attagene CIS-FACTORIAL HepG2 Assay for M06 Transcription Factor (Internal Marker) (AID 2282950). To be noted: HepG2 Attagene CIS-FACTORIAL M06 internal marker reporter; actives raise or lower the signal. The procedure, abridged:
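Cells (HepG2, transiently carrying cis-driven reporter units) receive chemical for 24 h before RNA isolation. Reporter cDNA is PCR-amplified, FAM-labelled by primer extension, HpaI-digested and sized on a capillary analyser.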

The target of assay [11] is Hypoxia-inducible factor 1-alpha (Homo sapiens) (UniProt Q16665). Put plainly: ATG_HIF1a_CIS: Attagene CIS-FACTORIAL HepG2 Assay for human Hypoxia Inducible Factor 1 (HIF1A) (AID 2282951). Conditions: HepG2 Attagene cis-factorial HIF1a reporter transcription; actives raise or lower the signal. The gist of the method:
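In this multiplexed cell assay, HepG2 cells bearing transfected cis reporters are dosed for 24 h and reporter mRNA is read by RT-PCR plus capillary electrophoresis; signal increases and decreases are both scored against DMSO.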

Assay [12] has as its target Hepatocyte nuclear factor 6 (Homo sapiens) (UniProt Q9UBC0). Put plainly: ATG_HNF6_CIS: Attagene CIS-FACTORIAL HepG2 Assay for human Hepatocyte Nuclear Factor 6 (HNF6) (AID 2282952). To be noted: HepG2 Attagene cis-factorial HNF6 reporter transcription; actives raise or lower the signal. The procedure, abridged: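 Activity values derive from bidirectional fitting against DMSO of reporter mRNA levels, measured by capillary electrophoresis of labelled RT-PCR products from HepG2 cells exposed 24 h.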

The target in assay [13] is Heat shock factor protein 1 (Homo sapiens) (UniProt Q00613). In words: ATG_HSE_CIS: Attagene CIS-FACTORIAL HepG2 Assay for human Heat Shock Transcription Factor 1 (HSE) (AID 2282953). Conditions: HepG2 HSE cis-reporter, Attagene RNA transcription; actives raise or lower the signal. The gist of the method:
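Liver-derived HepG2 cells carry transiently introduced multiple reporter units governed by cis promoters. Reporter RNA measured 24 h post-dose through reverse transcription, PCR amplification, fluorescent labelling and capillary electrophoresis, normalised to DMSO.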

Assay [14] in a line: ATG_MRE_CIS: Attagene CIS-FACTORIAL HepG2 Assay for human Metal Responsive Element (MRE) (AID 2282954). To be noted: HepG2 MRE cis-reporter transcription, Attagene multiplex; actives raise or lower the signal. The procedure, abridged:
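RT-PCR/capillary electrophoresis readout of reporter mRNA, 24 h post-dosing, in HepG2 cells transfected with multiplexed cis-regulated reporter constructs. Gain or loss of signal fitted bidirectionally against DMSO baseline.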

Assay [15] is described as follows: ATG_PBREM_CIS: Attagene CIS-FACTORIAL HepG2 Assay for human Phenobarbital-responsive Enhancer Module (PBREM) (AID 2282955). To be noted: HepG2 PBREM cis-reporter, Attagene multiplexed transcription; actives raise or lower the signal. The procedure, abridged:
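After a 24 h incubation with test chemical, transfected HepG2 cells yield total RNA; reporter-specific RT-PCR products are fluorescently labelled, HpaI-digested and resolved by capillary electrophoresis against ROX size standards.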

Assay [16] addresses Paired box protein Pax-6 (Homo sapiens) (UniProt P26367). In words: ATG_Pax6_CIS: Attagene CIS-FACTORIAL HepG2 Assay for human Paired Box 6 (PAX6) (AID 2282956). Conditions: HepG2 CIS-FACTORIAL PAX6 reporter transcription, RNA readout; actives raise or lower the signal. The procedure, abridged:
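Readout: reporter transcript fluorescence after RT-PCR and capillary electrophoresis. Cells: HepG2, transiently transfected with cis-regulated MRTUs. Exposure 24 h. Gain or loss of signal fitted bidirectionally relative to DMSO.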

Assay [17] in a line: ATG_FoxO_CIS: Attagene CIS-FACTORIAL HepG2 Assay for human Forkhead box O (FoxO) (AID 2282943). To be noted: HepG2 Attagene cis-reporter, FoxO element, mRNA; actives raise or lower the signal. The gist of the method: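 Transfected HepG2 reporter cells exposed to test chemical for 24 h; reporter RNA measured by reverse transcription, PCR and fluorescent capillary electrophoresis; curves fitted for increases and decreases against DMSO.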

Assay [18] can be described thus: ATG_GATA_CIS: Attagene CIS-FACTORIAL HepG2 Assay for human GATA Binding Protein (AID 2282944). To be noted: HepG2 GATA cis-element reporter, Attagene multiplex mRNA; actives raise or lower the signal. The gist of the method:
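Transfected cis-reporter HepG2 cells were treated with chemicals for 24 hours. Total RNA was then converted to cDNA, amplified with reporter-specific primers and analysed by fluorescent capillary electrophoresis, using DMSO-treated wells as baseline.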

A short description of assay [19]: ATG_M_32_CIS: Attagene CIS-FACTORIAL HepG2 Assay for M32 Transcription Factor (Internal Marker) (AID 2282949).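 Also: background control marker of the multiplexed CIS panel rather than a real target.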 Conditions: HepG2 Attagene cis-factorial M32 reporter, mRNA; actives raise or lower the signal. The gist of the method: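 Using DMSO as baseline, bidirectional curve fits were applied to reporter mRNA signals. These came from transiently transfected HepG2 cells exposed for 24 h, with RNA analysed by RT-PCR, FAM primer extension, HpaI digestion and CE.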

Calls of active or inactive are those of the source. The calls were made as follows: active = hit-call score of the fitted dose curve at least 0.9, where 1 is the maximum; inactive = score below 0.9.

Hypoxia-inducible factor 1-alpha (Homo sapiens), sequence (Q16665 whole entry, looked up): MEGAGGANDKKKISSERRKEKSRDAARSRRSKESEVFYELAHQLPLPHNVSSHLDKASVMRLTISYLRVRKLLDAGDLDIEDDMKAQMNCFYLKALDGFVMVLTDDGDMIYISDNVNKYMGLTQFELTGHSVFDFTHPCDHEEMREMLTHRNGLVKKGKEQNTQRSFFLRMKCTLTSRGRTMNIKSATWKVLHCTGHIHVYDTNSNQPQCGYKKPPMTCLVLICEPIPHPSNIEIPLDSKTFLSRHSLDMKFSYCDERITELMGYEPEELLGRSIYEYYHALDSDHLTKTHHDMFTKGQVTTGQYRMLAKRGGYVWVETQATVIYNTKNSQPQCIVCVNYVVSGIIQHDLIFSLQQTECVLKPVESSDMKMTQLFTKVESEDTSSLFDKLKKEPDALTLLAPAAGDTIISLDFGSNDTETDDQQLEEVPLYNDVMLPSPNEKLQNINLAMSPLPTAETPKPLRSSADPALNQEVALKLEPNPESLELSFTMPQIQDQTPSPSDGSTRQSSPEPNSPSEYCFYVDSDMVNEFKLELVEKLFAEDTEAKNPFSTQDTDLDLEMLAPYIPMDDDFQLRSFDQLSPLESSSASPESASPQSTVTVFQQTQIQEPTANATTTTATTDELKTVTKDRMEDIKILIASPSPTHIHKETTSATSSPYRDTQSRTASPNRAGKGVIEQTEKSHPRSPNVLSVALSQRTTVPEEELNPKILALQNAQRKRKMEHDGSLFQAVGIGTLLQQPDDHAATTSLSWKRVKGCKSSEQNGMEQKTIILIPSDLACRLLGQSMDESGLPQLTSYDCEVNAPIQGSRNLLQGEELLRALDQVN
Paired box protein Pax-6 (Homo sapiens), sequence (P26367 whole entry, looked up): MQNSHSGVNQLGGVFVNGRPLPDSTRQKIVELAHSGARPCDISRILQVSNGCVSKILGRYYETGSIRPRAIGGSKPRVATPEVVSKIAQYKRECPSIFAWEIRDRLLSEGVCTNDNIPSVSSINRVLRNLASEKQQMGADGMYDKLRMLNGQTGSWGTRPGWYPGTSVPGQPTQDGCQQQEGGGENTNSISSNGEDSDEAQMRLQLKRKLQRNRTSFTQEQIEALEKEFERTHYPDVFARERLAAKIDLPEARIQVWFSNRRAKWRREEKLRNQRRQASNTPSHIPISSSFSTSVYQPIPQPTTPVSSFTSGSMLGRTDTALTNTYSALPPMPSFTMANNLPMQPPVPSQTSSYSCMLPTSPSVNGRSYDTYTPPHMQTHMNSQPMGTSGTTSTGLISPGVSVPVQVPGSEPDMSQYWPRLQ
Hepatocyte nuclear factor 6 (Homo sapiens), sequence (Q9UBC0 whole entry, looked up): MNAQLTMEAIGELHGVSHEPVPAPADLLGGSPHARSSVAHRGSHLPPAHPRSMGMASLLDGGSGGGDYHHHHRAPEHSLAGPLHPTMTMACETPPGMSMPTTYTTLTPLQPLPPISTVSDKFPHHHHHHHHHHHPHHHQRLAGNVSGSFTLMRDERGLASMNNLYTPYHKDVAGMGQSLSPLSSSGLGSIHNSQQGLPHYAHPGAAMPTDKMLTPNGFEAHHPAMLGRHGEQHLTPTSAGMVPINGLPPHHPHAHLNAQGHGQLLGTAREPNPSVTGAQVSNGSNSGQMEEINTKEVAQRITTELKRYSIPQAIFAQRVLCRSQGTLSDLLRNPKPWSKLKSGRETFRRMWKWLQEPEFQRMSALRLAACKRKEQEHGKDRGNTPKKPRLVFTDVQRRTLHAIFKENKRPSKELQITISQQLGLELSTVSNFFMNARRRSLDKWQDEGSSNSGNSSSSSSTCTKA
Bile acid receptor (Homo sapiens), sequence (Q96RI1 whole entry, looked up): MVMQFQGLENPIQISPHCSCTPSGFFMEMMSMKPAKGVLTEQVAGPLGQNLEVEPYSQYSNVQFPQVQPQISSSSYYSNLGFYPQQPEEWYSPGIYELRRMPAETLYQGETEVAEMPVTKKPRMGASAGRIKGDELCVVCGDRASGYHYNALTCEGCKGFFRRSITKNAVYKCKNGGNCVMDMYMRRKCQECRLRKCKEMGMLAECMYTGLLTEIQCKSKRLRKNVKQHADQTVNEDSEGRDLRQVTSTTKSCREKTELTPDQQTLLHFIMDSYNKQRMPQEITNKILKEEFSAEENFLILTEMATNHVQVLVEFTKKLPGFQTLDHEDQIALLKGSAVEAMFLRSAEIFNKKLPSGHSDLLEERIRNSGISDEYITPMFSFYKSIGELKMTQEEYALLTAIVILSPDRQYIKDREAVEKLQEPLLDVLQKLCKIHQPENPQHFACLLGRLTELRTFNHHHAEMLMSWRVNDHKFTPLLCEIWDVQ
Hepatocyte nuclear factor 3-beta (Homo sapiens), sequence (Q9Y261 whole entry, looked up): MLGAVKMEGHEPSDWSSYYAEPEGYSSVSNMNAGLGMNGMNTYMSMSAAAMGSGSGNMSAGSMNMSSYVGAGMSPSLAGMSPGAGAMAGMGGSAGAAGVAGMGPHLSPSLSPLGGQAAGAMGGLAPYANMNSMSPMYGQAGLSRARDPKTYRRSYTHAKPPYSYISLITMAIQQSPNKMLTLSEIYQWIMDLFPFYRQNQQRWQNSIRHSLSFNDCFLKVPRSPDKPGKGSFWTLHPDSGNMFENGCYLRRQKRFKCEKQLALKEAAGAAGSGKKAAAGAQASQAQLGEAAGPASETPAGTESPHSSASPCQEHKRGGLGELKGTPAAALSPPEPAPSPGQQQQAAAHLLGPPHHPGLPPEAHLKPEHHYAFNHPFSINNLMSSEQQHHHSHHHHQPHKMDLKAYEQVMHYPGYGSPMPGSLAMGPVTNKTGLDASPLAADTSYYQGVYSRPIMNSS
Heat shock factor protein 1 (Homo sapiens), sequence (Q00613 whole entry, looked up): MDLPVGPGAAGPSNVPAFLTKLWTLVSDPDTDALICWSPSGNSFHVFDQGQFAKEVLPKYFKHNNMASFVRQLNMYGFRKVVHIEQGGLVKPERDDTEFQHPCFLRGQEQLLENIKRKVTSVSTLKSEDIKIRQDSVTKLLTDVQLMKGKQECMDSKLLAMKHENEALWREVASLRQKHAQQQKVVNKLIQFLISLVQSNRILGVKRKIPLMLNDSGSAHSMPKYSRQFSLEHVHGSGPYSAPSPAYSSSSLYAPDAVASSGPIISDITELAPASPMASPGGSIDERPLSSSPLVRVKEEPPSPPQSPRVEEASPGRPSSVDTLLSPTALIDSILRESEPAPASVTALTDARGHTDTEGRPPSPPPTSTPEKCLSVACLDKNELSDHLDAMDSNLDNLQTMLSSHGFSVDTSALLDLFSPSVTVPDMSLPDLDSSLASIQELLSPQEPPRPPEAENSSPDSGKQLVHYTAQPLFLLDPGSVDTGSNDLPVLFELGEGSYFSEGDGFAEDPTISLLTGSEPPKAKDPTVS

For the molecule `Nc1c(Oc2ccccc2)cc(O)c2c1C(=O)c1ccccc1C2=O`, the result in assay [1], in assay [2], in assay [3], in assay [4], in [5] and in [6] was inactive. Further, the result in assay [7], in assay [8], in [9], in assay [10], in assay [11] and in assay [12] was inactive. Moreover, the result in assay [13], in assay [14], in [15] and in assay [16] was inactive.
With `O=C(O)CC(O)(CC(=O)O)C(=O)O`, the call in [1], in assay [2], in assay [4], in assay [5], in assay [17] and in assay [18] was inactive. In addition, the outcome in assay [6], in [9], in assay [19], in [12], in assay [13] and in [14] was inactive. Further, the outcome in assay [15] and in assay [16] was inactive.
As to `O=c1[nH]c(=O)n(Cl)c(=O)n1Cl`, the result in [1], in [2], in assay [4], in [5], in [17] and in [18] was inactive. The result in assay [6], in [8], in [9], in [11], in [12] and in [13] was inactive. The result in assay [14] and in assay [16] was inactive.
With `CC(C)[C@H](C(=O)OC(C#N)c1cccc(Oc2ccccc2)c1)c1ccc(OC(F)F)cc1` (stereo partly specified), the call in assay [1], in assay [2], in [4], in assay [5], in [17] and in [18] was inactive. Also, the outcome in [6], in assay [7], in assay [8], in [9], in [19] and in assay [10] was inactive. Further, the result in assay [11], in [12], in assay [13], in assay [14] and in assay [16] was inactive. The AC50 in [15] is 1.18 µM (active).
Take `Clc1cccc(Cl)c1Cl`: the call in assay [1], in assay [2], in [4], in assay [17], in assay [18] and in assay [6] was inactive. The call in [8], in [9], in [19], in [11], in [12] and in assay [13] was inactive. Besides, the call in assay [14], in assay [15] and in assay [16] was inactive.
Consider `CCOP(=O)(OCC)SCCSCC`, for which the call in [1], in assay [2], in [3], in assay [17], in [18] and in assay [6] was inactive. Moreover, the result in assay [9], in assay [19], in [10], in [11], in assay [12] and in assay [13] was inactive. Besides, the molecule was classed as inactive in assay [14] and in assay [16].
In the case of `COC(=O)Nc1cccc(OC(=O)Nc2cccc(C)c2)c1`, the result in [1], in assay [2], in [4], in assay [5], in assay [17] and in [18] was inactive. Also, the call in assay [6], in [7], in assay [8], in [9], in assay [19] and in assay [10] was inactive. Further, the call in [11], in [12], in [14], in [15] and in [16] was inactive.
Turning to `CCOP(=S)(OCC)OP(=S)(OCC)OCC`, the result in [1], in [2], in [4], in [5], in [18] and in assay [6] was inactive. In addition, the call in [7], in [8], in [9], in assay [10], in [12] and in [14] was inactive. Also, the outcome in assay [15] and in [16] was inactive. For the same molecule, in assay [11], the AC50 is 49.2 µM (active).
For `O=C(O)C1(c2ccc3c(c2)OC[C@H](Cc2ccc(-c4ccccc4)cc2)[C@H]3O)CCCC1`, the call in assay [1], in [2], in [4], in assay [5], in assay [17] and in assay [6] was inactive. For the same molecule, the molecule was called inactive in [7], in assay [19], in assay [10], in [11], in [12] and in assay [13]. Also, the outcome in assay [15] and in assay [16] was inactive. Moreover, the figures for the AC50 in assay [9] and in assay [14] were 2.83 µM (active) and 2.85 µM (active), respectively.
In the case of `OC(Cc1ccccc1Cl)(Cn1cncn1)C1(Cl)CC1` (stereo unspecified), the figures for the concentration at half-maximal activity (AC50) in [1], in [14] and in [15] were 47.6 µM (active), 37.3 µM (active) and 19.8 µM (active), respectively. Moreover, the call in assay [2], in assay [3], in assay [4], in assay [5], in [17] and in assay [18] was inactive. Also, the call in [6], in assay [7], in [8], in [19], in [11] and in assay [12] was inactive. Besides, the result in assay [13] and in [16] was inactive.
